Measured values published in PubChem BioAssay (EPA / NIEHS).
Activity calls are given as the source filed them. How the source made its calls: active means hit-call score of the fitted dose curve at least 0.9, where 1 is the maximum; inactive means score below 0.9.

target: Transcriptional activator Myb (Homo sapiens) (UniProt P10242); experiment: ATG_Myb_CIS: Attagene CIS-FACTORIAL HepG2 Assay for human Myeloblastosis (Myb) Proto-Oncogene Transcription Factor (AID 2282986); conditions: HepG2 Attagene CIS-FACTORIAL Myb reporter transcription; actives raise or lower the signal
Sequence (P10242 whole entry, looked up): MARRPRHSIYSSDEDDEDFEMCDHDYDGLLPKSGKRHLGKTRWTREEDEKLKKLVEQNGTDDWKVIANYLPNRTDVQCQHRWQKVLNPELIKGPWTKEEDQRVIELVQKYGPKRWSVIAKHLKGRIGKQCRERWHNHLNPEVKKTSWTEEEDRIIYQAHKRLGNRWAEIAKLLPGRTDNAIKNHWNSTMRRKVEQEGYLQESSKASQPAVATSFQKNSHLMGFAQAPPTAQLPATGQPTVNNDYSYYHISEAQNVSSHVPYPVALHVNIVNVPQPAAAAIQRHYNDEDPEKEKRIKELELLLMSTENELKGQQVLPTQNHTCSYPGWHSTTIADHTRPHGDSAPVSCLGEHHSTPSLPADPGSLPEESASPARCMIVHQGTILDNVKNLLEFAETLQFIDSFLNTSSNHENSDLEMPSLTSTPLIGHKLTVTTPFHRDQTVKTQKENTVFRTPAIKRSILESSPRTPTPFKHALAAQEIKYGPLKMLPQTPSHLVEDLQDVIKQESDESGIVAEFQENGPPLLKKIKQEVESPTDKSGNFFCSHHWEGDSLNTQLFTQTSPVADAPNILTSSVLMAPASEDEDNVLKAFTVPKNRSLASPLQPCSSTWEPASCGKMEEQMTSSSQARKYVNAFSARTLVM
Protocol: ATG_CIS is a cell-based, multiplexed-readout assay that uses HepG2, a human liver cell line, with measurements taken at 24 hours after chemical dosing in a 24-well plate.ATG_Myb_CIS is one of 52 assay component(s) measured or calculated from the ATG_CIS assay. It is designed to make measurements of mRNA induction, a form of inducible reporter, as detected with fluorescence intensity signals by Reverse transcription polymerase chain reaction (RT-PCR) and Capillary electrophoresis technology.Data from the assay component ATG_Myb_CIS was analyzed into 1 assay endpoint. This assay endpoint, ATG_Myb_CIS, was analyzed with bidirectional fitting relative to DMSO as the negative control and baseline of activity. Using a type of inducible reporter, measures of mRNA for gain or loss-of-signal activity can be used to understand the reporter gene at the transcription factor-level as they relate to the gene MYB. Furthermore, this assay endpoint can be referred to as a primary readout, because this assay has produced multiple assay endpoints where this one serves a reporter gene function. To generalize the intended target to other relatable targets, this assay endpoint is annotated to the dna binding intended target family, where the subfamily is MYB proteins.
Human liver HepG2 cells are transiently transfected with multiple reporter transcription units (MRTUs) in 6-well plates using FuGene 6 reagent (Roche; 3 ml FuGene/1 mg DNA). The MRTU constructs are regulated by a cis-regulating element (promoter). […] A major difference between the CIS and TRANS system is that in CIS activities of endogenous TFs are measured, whereas the TRANS assay evaluates changes in activities of exogenous, chimeric NR-Gal4 proteins. […] At the end of 24 hour incubation, total RNA was isolated using TriZol reagent (Invitrogen). The isolated RNA is then reverse-transcribed using oligo(dT) primer and Mo-MLV reverse transcriptase (Invitrogen) with DNAse I (Ambion) treatment for 30 min. The one-tenth of the produced cDNA was amplified by PCR using Taq DNA polymerase (Invitrogen) and two reporter sequence-specific primers. The PCR products were fluorescently labeled by primer extension with 6-arboxyfluorescein (6-FAM) 5'-labeled reporter sequence-specific primer (2 min at 95 C, 20 s at 68 C and 10 min at 72 C) and these products were digested with 5U of HpaI (New England Biolabs) for 2h at 37 C. The fragments were purified using Qiaquick PCR columns (Qiagen), analyzed on an ABI 3130xL genetic analyzer (Applied Biosystems) with peak positions identified by using a set of X-rhodamine (ROX)-labeled MapMarker1000 molecular weight standards (BioVentures). The raw capillary electrophoresis data was processed using Attagraph software (Attagene).

Structure (SMILES)	outcome	AC50
CC(C)N(C(=O)SCC(Cl)=C(Cl)Cl)C(C)C	inactive	–
C[N+]1(C)CCCCC1	inactive	–
CCOC(=O)CC(SP(=O)(OC)OC)C(=O)OCC (stereo not given)	inactive	–
CNC(=O)ON=C(C)SC	inactive	–
CC(C1CC1)C(O)(Cn1cncn1)c1ccc(Cl)cc1 (stereo not given)	inactive	–
CC(Oc1cccc(Cl)c1)C(=O)O (stereo not given)	inactive	–
CC[C@H](C)[C@H]1O[C@]2(C=C[C@@H]1C)C[C@@H]1C[C@@H](C/C=C(\C)[C@@H](O[C@H]3C[C@H](OC)[C@@H](O[C@H]4C[C@H](OC)[C@@H](NC)[C@H](C)O4)[C@H](C)O3)[C@@H](C)/C=C/C=C3\CO[C@@H]4[C@H](O)C(C)=C[C@@H](C(=O)O1)[C@]34O)O2	inactive	–
CCCCOC(=O)c1ccccc1C(=O)O	inactive	–
CCOP(=S)(OCC)OC(Cl)C(Cl)(Cl)Cl (stereo not given)	inactive	–
CN(C)NC(=O)CCC(=O)O	inactive	–
CC1=NNC(=O)N(/N=C/c2cccnc2)C1	inactive	–
CCc1cccc(C)c1N(C(=O)CCl)C(C)COC (stereo not given)	inactive	–
CCC(=NOC/C=C/Cl)C1=C(O)CC(C2CCOCC2)CC1=O (stereo not given)	inactive	–
CSc1nc(NC(C)C)nc(NC(C)C)n1	inactive	–
CCOC(=O)COc1cc(-c2nn(C)c(OC(F)F)c2Cl)c(F)cc1Cl	inactive	–
CCCCN(CC)c1c([N+](=O)[O-])cc(C(F)(F)F)cc1[N+](=O)[O-]	inactive	–
CNC(=O)ON=C(SC)C(=O)N(C)C	inactive	–
CSc1nnc(C(C)(C)C)c(=O)n1N	inactive	–
COP(=O)(OC)C(O)C(Cl)(Cl)Cl (stereo not given)	inactive	–
CC(=NC#N)N(C)Cc1ccc(Cl)nc1	inactive	–

Structure (SMILES)	outcome	AC50
CN(C)[C@@H]1C(=O)C(C(N)=O)=C(O)[C@@]2(O)C(=O)C3=C(O)c4c(O)cccc4[C@@](C)(O)[C@H]3[C@H](O)[C@@H]12	inactive	–
CC1(C(=O)Nc2ccc(O)c(Cl)c2Cl)CCCCC1	inactive	–
CON=C(C(=O)OC)c1ccccc1CON=C(C)c1cccc(C(F)(F)F)c1	inactive	–
CCCCOC(=O)[C@@H](C)Oc1ccc(Oc2ccc(C#N)cc2F)cc1	inactive	–
CCC(=O)Nc1ccc(Cl)c(Cl)c1	inactive	–
CC(C)[C@H](C(=O)O[C@H](C#N)c1cccc(Oc2ccccc2)c1)c1ccc(Cl)cc1	inactive	–
Nc1nc(N)nc(NC2CC2)n1	inactive	–
CCOP(=O)(OCC)Oc1cc(C)nc(C(C)C)n1	inactive	–
CCc1cnc(C2=NC(C)(C(C)C)C(=O)N2)c(C(=O)O)c1 (stereo not given)	inactive	–
Cc1cc(C2CC2)nc(Nc2ccccc2)n1	–	79.1 µM (active)
CCOP(=S)(Oc1cnc(C(C)(C)C)nc1)OC(C)C (stereo not given)	inactive	–
S=C1NCCN1	inactive	–
FC(F)C(F)(F)OCC(Cn1cncn1)c1ccc(Cl)cc1Cl (stereo not given)	inactive	–
Nc1c(Cl)cc([N+](=O)[O-])cc1Cl	inactive	–
N#CSCSC#N	inactive	–
CC(COc1ccc(Oc2ccccc2)cc1)Oc1ccccn1 (stereo not given)	inactive	–
CCCOCC(=Nc1ccc(Cl)cc1C(F)(F)F)n1ccnc1	inactive	–
Cc1nn(-c2cc(NS(C)(=O)=O)c(Cl)cc2Cl)c(=O)n1C(F)F	inactive	–
COP(=O)(OC)SCn1c(=O)oc2cc(Cl)cnc21	inactive	–
CCCSP(=O)(OCC)SCCC	inactive	–
